This excerpt belongs to a sample that is enriched for hits.
DUX4 txn inh: inhibitors of DUX4-driven ZSCAN4 reporter expression, primary screen, 293T cells, Gaussia and Italica luciferase; 293T-iDUX4 ZSCAN4-Gaussia luciferase reporter, 24 h; hits give low values; activity change, negative = inhibition, % (test concentration not listed); 0.8% of 37,000 active; AID 1224904, 2016;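 active = mean inhibition of at least 10% in the main channel, exceeding the control channel by a set limit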;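 also: 0% = median of neutral control wells and -100% = median of positive control wells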
* hit, by the source's call; ! = not active in a repeat.

SMILES	DUX4 txn inh
COCC#Cc1ccc([C@H]2[C@@H](CO)N3CCCCN(S(=O)(=O)c4ccc(OC)cc4)C[C@H]23)cc1	2.7
O=C(C[C@H]1C[C@H]2c3cc(NC(=O)Cc4ccncc4)ccc3O[C@H]2[C@H](CO)O1)NCc1ccccn1	-7.8
C[C@@H]1CN([C@H](C)CO)C(=O)c2ccccc2-c2ccccc2CO[C@@H]1CN(C)Cc1ccc(Cl)c(Cl)c1	-51.6*
O=C(Cc1ccccc1)N1CC(=O)N2[C@H](C1)[C@@H](c1ccc(C#CCc3ccccc3)cc1)[C@@H]2CO	-33.8*
O=C(c1cnccn1)N1CC2(C1)[C@@H](c1ccccc1)[C@@H](CO)N2C(=O)c1ccccc1	6.5
OC[C@H]1Nc2ccc(-c3ccc(F)cc3)cc2[C@@H]2[C@H]1CCN2Cc1ccc(F)cc1	-4.3
CO[C@@H]1CN(C)C(=O)c2cc(NS(=O)(=O)c3cn(C)cn3)ccc2OC[C@H](C)N(CCC(F)(F)F)C[C@H]1C	-2.5
O=C(Cc1ccncc1)N1CC[C@@H]2[C@@H](CO)Nc3ccc(-c4cccc(F)c4)cc3[C@@H]21	-9.2
O=C(NC1CCCCC1)N1CC2(C1)[C@H](c1ccccc1)[C@H](CO)N2CC1CCCC1	-26.1*
COc1cccc(NC(=O)N2CC(=O)N3[C@H](CO)[C@@H](c4ccc(C#CC5CCCCC5)cc4)[C@H]3C2)c1	-7.5
COc1ccc(NC(=O)Nc2ccc3c(c2)[C@H]2C[C@@H](CC(=O)NCCc4ccccc4)O[C@@H](CO)[C@H]2O3)cc1	-1.1
O=S(=O)(c1ccccc1F)N1C[C@@H]2N[C@H](C1)C2c1ccc(-c2ccncc2)cc1 (stereo partly drawn)	-3.8
O=C(Nc1ccc(F)cc1)Nc1ccc2c(c1)[C@@H]1C[C@H](CC(=O)N3CCOCC3)O[C@@H](CO)[C@@H]1O2	6.0
COc1ccc2c3c(n(C)c2c1)[C@H](CO)N(C(=O)Nc1ccccc1F)CC31CN(C)C1	1.0
C[C@@H]1CCCCO[C@@H](CN(C)C(=O)C2CCCCC2)[C@@H](C)CN([C@H](C)CO)C(=O)c2cc(NC(=O)c3ccncc3)ccc2O1	4.1
COc1ccc2c3c([nH]c2c1)[C@H](CO)N(Cc1ccncc1)CC31CN(S(C)(=O)=O)C1	8.7
COc1cccc(CN2[C@@H](CO)[C@@H](c3ccccc3)C23CN(C(=O)C2CC2)C3)c1	-1.7
O=C(C[C@H]1CC[C@@H]2[C@H](COC[C@H](O)CN2C(=O)c2ccccc2)O1)NCc1cccc(F)c1	19.1
C[C@@H]1CN([C@@H](C)CO)C(=O)c2ccccc2-c2ccccc2CO[C@H]1CN(C)Cc1ccccc1C(F)(F)F	-6.7
O=S(=O)(c1ccc(F)cc1)N1CCCCN2[C@H](C1)[C@@H](c1ccc(C#CC3CC3)cc1)[C@@H]2CO	-1.8
COc1ccccc1CNC(=O)C[C@H]1C[C@H]2c3cc(NC(=O)Cc4ccncc4)ccc3O[C@H]2[C@H](CO)O1	-34.4*
O=C(C[C@@H]1C[C@@H]2c3cc(NC(=O)Cc4ccncc4)ccc3O[C@@H]2[C@@H](CO)O1)NCCc1ccccc1	2.9
C[C@@H]1CN([C@@H](C)CO)C(=O)c2cc(NC(=O)NC3CCCCC3)ccc2O[C@@H](C)CCCCO[C@H]1CN(C)Cc1ccc(C(=O)O)cc1	-0.5
CN1CCCCN2[C@H](C1)[C@@H](c1ccc(C#Cc3ccccc3F)cc1)[C@@H]2CO	-10.0
CCC(=O)N1[C@@H]2CN(S(=O)(=O)c3ccccc3)c3ccccc3[C@@H]2[C@@H]1CO	0.9
SMILES	DUX4 txn inh
COc1cccc(CN2[C@@H](CO)[C@@H](c3ccccc3)C23CN(C(=O)C2CCC2)C3)c1	-5.7
O=C(O)C[C@@H]1C[C@@H]2c3cc(NC(=O)C4CCC4)ccc3O[C@@H]2[C@H](CO)O1	8.0
Fc1ccccc1-c1ccc(C2[C@@H]3CN(Cc4ccccn4)C[C@H]2N3)cc1 (stereo partly drawn)	-22.2*!
O=C(C[C@H]1C[C@H]2c3cc(NC(=O)Cc4ccncc4)ccc3O[C@H]2[C@H](CO)O1)NCc1cccc(F)c1	-29.9*
N#C[C@@H]1[C@@H](c2ccc(-c3cccc(F)c3)cc2)[C@@H](CO)N1C(=O)NC1CCCC1	1.9
COc1ccc(NC(=O)N(C)C[C@@H]2Oc3c(NC(=O)c4ccncc4)cccc3C(=O)N([C@@H](C)CO)C[C@H]2C)cc1	1.5
C[C@@H]1CN([C@H](C)CO)C(=O)c2c(c3ccccc3n2C)-c2ccccc2CO[C@H]1CN(C)Cc1ccccc1C(F)(F)F	-48.8*
Cc1ccccc1-c1ccc([C@H]2[C@H]3CN(S(C)(=O)=O)CCCCN3[C@H]2CO)cc1	-6.5
COc1ccc(S(=O)(=O)N2CC[C@@H]3[C@H]2c2cc(C#Cc4cccnc4)ccc2N[C@@H]3CO)cc1	0.9
O=C(C1CC1)N1CCCCN2[C@H](C1)[C@@H](c1ccc(C#CC3CCCC3)cc1)[C@@H]2CO	-24.5*
CN1C(=O)c2cc(NC(=O)Nc3cccc(Cl)c3)ccc2OC[C@@H]2O[C@@H](CC(=O)NCCc3ccncc3)CC[C@@H]21	-0.9
COc1ccc(C#Cc2ccc([C@@H]3[C@H](CO)N4CCCCN(Cc5ccncc5)C[C@@H]34)cc2)cc1	-0.2
C[C@@H]1CCCCO[C@H](CN(C)Cc2ccc3c(c2)OCO3)[C@@H](C)CN([C@H](C)CO)C(=O)c2cc(NC(=O)CCC(F)(F)F)ccc2O1	-3.6
C[C@H]1CN([C@@H](C)CO)C(=O)CCCn2cc(nn2)CO[C@H]1CN(C)C(=O)c1cc(-c2ccccc2)on1	0.8
CCCNC(=O)N1CC2(CCN(C(=O)Nc3cccc(F)c3)CC2)c2c(n(C)c3cc(OC)ccc23)[C@H]1CO	-5.3
C[C@@H]1CN([C@@H](C)CO)C(=O)c2c(c3ccccc3n2C)-c2ccccc2CO[C@@H]1CN(C)C(=O)Nc1cccc(Cl)c1Cl	-34.5*
O=C(O)C[C@@H]1CC[C@H]2[C@@H](COC[C@H](O)CN2S(=O)(=O)c2ccc(Oc3ccccc3)cc2)O1	4.3
C[C@@H]1CN([C@@H](C)CO)S(=O)(=O)c2ccc(C#Cc3ccccc3F)cc2O[C@@H]1CN(C)CC1CCOCC1	2.5
O=C(NC1CCCCC1)[C@@H]1[C@@H](CO)[C@@H]2Cn3c(cccc3=O)[C@H]1N2CC1CCCCC1	9.6
O=C(c1ccccc1)N1CC[C@@H]2[C@H]1c1cc(C#Cc3cccc(F)c3)ccc1N[C@@H]2CO	-3.8
C/C=C/c1ccc([C@@H]2[C@H](CO)N3CCCCN(C(=O)Nc4ccc(OC)cc4)C[C@@H]23)cc1	18.3
COc1ccc2c3c([nH]c2c1)[C@H](CO)N(Cc1ccc(F)cc1)CC31CN(C(C)=O)C1	-3.1
CN(C)CC(=O)Nc1ccc2c(c1)[C@H]1C[C@H](CC(=O)NC3CCCCC3)O[C@@H](CO)[C@H]1O2	1.9
CCCC(=O)N1CC2(C1)CN(Cc1ccc(Cl)cc1)[C@H](CO)c1[nH]c3cc(OC)ccc3c12	-80.4*
COc1ccc(NC(=O)N2C[C@@H]3N[C@H](C2)C3c2ccc(-c3ccncc3)cc2)cc1 (stereo partly drawn)	7.6
SMILES	DUX4 txn inh
CCC(=O)N1CC2(C1)CN(Cc1ccc(OC)cc1)[C@H](CO)c1[nH]c3cc(OC)ccc3c12	2.0
OC[C@H]1Nc2ccc(-c3cccc(F)c3)cc2[C@H]2[C@@H]1CCN2Cc1ccc(F)cc1	-31.6*
O=C(CN1CCOCC1)N1CCCCN2[C@@H](CO)[C@@H](c3ccc(C#Cc4ccccc4F)cc3)[C@@H]2C1	-9.2
COc1cccc(C#Cc2ccc([C@@H]3[C@@H](C#N)N[C@@H]3CO)cc2)c1	-0.5
O=C(C[C@H]1C[C@H]2c3cc(NC(=O)Nc4ccc(C(F)(F)F)cc4)ccc3O[C@H]2[C@@H](CO)O1)NCc1ccc(Cl)cc1	-3.8
CC=Cc1ccc2n(c1=O)C[C@H]1[C@H](CO)[C@@H](C(=O)NCCOC)[C@@H]2N1Cc1ccccc1OC (mixture of isomers)	-9.3

Assay outcomes deposited in PubChem by Broad Institute.
